Data as given in the supplement of paper PMC11732987, “Enantioselective OTUD7B fragment discovery through chemoproteomics screening and high-throughput optimisation” (Communications Chemistry, 2025).

Key:
Test in all cases: log2 ratio of Biotin-Ahx-Ub-VS probe labelling (fragment/DMSO); higher = less target engagement (more negative = stronger competition), active = hit call of the paper (q ≤ 0.05, log2 ratio ≤ -1)
Settings in all cases: compound concentration: 200 uM; treatment time: 3 h
USP34 = USP34 (UniProt Q70CQ2)
How it was run: (§1)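 The table lists average log2 ratios of fragment over vehicle, from an unpaired t-test on global-median-normalised Spectronaut label-free quantities. Proteins with ≥2 unique peptides were used. Samples were HEK293T lysate (495 µg) treated in triplicate with fragment at 200 µM or vehicle for 3 h, then with Biotin-Ahx-Ub-VS (0.5 µM final) for 1 h, with labelled DUBs NeutrAvidin-enriched and run by diaPASEF LC-MS/MS.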

USP36 = molecular target: T1, USP36 (UniProt Q9P275)
T1 sequence (whole entry): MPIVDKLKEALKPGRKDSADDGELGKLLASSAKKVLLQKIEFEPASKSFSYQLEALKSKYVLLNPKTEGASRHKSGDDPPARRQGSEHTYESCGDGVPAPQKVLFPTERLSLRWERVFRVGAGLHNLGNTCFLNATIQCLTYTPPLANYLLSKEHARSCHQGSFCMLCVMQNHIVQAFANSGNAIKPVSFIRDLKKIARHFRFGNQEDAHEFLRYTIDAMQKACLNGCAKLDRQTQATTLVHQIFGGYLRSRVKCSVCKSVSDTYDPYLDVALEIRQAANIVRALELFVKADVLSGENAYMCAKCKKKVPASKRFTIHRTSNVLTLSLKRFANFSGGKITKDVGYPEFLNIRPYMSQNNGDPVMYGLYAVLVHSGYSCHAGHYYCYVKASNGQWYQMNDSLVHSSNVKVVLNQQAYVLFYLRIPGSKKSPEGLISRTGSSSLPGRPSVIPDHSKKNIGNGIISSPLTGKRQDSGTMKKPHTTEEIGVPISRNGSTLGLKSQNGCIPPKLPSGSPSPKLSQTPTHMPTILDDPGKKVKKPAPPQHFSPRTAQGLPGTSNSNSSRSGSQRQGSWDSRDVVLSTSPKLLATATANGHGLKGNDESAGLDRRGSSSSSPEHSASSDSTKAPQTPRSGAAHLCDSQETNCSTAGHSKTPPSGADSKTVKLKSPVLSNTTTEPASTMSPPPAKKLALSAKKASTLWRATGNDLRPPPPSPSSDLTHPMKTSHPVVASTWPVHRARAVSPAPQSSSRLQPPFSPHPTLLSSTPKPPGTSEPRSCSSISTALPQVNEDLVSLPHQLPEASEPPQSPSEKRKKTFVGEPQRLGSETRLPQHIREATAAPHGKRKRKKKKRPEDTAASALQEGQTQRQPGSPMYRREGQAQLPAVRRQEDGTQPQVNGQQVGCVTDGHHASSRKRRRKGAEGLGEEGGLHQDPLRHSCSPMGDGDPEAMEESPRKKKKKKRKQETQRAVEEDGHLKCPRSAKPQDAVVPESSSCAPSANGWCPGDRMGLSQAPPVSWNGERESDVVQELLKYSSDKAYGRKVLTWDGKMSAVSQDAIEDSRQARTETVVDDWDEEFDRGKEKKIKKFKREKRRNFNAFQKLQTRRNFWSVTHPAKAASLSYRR
How it was run: as §1

USP38 = molecular target: T2, USP38 (UniProt Q8NB14)
T2 sequence (whole entry): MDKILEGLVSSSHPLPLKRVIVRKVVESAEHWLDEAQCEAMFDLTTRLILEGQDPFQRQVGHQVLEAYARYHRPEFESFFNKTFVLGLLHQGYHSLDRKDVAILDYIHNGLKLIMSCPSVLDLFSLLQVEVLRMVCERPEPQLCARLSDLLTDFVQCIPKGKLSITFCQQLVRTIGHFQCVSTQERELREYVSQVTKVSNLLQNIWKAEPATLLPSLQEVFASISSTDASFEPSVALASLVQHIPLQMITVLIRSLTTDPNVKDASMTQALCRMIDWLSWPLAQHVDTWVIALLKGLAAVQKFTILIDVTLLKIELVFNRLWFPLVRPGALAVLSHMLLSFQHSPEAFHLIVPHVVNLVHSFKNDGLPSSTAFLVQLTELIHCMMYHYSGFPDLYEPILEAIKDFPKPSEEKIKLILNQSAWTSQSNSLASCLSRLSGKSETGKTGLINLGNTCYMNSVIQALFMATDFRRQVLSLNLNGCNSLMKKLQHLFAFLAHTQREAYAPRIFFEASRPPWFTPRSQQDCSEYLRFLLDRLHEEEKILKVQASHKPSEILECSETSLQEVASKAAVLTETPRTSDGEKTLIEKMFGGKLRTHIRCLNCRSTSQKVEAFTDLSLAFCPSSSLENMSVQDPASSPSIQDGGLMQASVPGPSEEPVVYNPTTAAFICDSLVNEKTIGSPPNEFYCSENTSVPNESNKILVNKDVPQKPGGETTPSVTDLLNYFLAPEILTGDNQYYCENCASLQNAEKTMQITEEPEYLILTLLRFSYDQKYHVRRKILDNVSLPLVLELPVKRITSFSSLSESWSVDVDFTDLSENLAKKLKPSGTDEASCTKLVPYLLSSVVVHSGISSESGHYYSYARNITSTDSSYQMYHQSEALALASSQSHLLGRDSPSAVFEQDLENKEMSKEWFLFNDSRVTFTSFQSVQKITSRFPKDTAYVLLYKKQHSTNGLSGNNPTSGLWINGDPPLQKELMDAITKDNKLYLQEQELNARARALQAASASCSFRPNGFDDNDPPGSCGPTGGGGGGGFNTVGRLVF
How it was run: as §1

USP39 = molecular target: T3, USP39 (UniProt Q53GS9)
T3 sequence (whole entry): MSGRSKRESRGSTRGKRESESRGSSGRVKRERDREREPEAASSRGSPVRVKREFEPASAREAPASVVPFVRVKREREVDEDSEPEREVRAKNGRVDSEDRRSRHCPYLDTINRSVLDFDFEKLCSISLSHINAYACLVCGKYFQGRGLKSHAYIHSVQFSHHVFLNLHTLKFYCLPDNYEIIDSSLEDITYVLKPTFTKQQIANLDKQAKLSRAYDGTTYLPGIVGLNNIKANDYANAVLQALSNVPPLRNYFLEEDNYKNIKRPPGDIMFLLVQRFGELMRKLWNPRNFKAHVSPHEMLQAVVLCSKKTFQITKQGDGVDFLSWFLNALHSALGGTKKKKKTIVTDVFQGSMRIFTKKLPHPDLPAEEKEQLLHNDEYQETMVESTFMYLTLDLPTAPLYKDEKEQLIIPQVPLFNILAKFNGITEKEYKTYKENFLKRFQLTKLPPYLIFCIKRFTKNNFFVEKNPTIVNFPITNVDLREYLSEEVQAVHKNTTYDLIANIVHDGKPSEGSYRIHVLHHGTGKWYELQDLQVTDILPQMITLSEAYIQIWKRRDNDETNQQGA
How it was run: as §1

USP4 = molecular target: T4, USP4 (UniProt Q13107)
T4 sequence (whole entry): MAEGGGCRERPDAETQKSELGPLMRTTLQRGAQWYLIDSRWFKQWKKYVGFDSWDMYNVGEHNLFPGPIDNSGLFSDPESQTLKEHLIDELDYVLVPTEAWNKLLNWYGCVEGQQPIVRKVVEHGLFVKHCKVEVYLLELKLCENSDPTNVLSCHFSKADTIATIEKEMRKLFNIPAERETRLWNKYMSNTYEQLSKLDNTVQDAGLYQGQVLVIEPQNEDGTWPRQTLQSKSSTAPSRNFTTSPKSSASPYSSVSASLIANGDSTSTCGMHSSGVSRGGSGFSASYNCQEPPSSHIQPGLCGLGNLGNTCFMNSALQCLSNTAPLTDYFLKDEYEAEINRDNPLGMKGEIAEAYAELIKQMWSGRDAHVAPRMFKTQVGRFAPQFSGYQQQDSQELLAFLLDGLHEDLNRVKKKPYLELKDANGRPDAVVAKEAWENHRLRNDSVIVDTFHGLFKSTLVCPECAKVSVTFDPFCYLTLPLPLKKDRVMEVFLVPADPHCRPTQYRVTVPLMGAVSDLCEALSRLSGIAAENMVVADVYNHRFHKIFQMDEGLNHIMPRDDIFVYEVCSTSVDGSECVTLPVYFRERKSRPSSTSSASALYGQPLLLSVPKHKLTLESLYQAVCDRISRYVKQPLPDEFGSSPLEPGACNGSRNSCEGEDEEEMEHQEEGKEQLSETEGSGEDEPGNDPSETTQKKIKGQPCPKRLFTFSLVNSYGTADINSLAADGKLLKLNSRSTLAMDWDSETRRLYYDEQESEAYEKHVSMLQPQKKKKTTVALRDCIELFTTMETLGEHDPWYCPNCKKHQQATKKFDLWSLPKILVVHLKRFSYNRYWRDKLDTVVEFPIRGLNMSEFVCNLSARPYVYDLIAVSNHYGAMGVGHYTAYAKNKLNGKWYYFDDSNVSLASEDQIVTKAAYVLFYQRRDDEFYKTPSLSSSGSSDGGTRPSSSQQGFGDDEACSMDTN
How it was run: as §1

Measured: log2 ratio of Biotin-Ahx-Ub-VS probe labelling

USP34, sequence (Q70CQ2 whole entry, the tested form may be a part): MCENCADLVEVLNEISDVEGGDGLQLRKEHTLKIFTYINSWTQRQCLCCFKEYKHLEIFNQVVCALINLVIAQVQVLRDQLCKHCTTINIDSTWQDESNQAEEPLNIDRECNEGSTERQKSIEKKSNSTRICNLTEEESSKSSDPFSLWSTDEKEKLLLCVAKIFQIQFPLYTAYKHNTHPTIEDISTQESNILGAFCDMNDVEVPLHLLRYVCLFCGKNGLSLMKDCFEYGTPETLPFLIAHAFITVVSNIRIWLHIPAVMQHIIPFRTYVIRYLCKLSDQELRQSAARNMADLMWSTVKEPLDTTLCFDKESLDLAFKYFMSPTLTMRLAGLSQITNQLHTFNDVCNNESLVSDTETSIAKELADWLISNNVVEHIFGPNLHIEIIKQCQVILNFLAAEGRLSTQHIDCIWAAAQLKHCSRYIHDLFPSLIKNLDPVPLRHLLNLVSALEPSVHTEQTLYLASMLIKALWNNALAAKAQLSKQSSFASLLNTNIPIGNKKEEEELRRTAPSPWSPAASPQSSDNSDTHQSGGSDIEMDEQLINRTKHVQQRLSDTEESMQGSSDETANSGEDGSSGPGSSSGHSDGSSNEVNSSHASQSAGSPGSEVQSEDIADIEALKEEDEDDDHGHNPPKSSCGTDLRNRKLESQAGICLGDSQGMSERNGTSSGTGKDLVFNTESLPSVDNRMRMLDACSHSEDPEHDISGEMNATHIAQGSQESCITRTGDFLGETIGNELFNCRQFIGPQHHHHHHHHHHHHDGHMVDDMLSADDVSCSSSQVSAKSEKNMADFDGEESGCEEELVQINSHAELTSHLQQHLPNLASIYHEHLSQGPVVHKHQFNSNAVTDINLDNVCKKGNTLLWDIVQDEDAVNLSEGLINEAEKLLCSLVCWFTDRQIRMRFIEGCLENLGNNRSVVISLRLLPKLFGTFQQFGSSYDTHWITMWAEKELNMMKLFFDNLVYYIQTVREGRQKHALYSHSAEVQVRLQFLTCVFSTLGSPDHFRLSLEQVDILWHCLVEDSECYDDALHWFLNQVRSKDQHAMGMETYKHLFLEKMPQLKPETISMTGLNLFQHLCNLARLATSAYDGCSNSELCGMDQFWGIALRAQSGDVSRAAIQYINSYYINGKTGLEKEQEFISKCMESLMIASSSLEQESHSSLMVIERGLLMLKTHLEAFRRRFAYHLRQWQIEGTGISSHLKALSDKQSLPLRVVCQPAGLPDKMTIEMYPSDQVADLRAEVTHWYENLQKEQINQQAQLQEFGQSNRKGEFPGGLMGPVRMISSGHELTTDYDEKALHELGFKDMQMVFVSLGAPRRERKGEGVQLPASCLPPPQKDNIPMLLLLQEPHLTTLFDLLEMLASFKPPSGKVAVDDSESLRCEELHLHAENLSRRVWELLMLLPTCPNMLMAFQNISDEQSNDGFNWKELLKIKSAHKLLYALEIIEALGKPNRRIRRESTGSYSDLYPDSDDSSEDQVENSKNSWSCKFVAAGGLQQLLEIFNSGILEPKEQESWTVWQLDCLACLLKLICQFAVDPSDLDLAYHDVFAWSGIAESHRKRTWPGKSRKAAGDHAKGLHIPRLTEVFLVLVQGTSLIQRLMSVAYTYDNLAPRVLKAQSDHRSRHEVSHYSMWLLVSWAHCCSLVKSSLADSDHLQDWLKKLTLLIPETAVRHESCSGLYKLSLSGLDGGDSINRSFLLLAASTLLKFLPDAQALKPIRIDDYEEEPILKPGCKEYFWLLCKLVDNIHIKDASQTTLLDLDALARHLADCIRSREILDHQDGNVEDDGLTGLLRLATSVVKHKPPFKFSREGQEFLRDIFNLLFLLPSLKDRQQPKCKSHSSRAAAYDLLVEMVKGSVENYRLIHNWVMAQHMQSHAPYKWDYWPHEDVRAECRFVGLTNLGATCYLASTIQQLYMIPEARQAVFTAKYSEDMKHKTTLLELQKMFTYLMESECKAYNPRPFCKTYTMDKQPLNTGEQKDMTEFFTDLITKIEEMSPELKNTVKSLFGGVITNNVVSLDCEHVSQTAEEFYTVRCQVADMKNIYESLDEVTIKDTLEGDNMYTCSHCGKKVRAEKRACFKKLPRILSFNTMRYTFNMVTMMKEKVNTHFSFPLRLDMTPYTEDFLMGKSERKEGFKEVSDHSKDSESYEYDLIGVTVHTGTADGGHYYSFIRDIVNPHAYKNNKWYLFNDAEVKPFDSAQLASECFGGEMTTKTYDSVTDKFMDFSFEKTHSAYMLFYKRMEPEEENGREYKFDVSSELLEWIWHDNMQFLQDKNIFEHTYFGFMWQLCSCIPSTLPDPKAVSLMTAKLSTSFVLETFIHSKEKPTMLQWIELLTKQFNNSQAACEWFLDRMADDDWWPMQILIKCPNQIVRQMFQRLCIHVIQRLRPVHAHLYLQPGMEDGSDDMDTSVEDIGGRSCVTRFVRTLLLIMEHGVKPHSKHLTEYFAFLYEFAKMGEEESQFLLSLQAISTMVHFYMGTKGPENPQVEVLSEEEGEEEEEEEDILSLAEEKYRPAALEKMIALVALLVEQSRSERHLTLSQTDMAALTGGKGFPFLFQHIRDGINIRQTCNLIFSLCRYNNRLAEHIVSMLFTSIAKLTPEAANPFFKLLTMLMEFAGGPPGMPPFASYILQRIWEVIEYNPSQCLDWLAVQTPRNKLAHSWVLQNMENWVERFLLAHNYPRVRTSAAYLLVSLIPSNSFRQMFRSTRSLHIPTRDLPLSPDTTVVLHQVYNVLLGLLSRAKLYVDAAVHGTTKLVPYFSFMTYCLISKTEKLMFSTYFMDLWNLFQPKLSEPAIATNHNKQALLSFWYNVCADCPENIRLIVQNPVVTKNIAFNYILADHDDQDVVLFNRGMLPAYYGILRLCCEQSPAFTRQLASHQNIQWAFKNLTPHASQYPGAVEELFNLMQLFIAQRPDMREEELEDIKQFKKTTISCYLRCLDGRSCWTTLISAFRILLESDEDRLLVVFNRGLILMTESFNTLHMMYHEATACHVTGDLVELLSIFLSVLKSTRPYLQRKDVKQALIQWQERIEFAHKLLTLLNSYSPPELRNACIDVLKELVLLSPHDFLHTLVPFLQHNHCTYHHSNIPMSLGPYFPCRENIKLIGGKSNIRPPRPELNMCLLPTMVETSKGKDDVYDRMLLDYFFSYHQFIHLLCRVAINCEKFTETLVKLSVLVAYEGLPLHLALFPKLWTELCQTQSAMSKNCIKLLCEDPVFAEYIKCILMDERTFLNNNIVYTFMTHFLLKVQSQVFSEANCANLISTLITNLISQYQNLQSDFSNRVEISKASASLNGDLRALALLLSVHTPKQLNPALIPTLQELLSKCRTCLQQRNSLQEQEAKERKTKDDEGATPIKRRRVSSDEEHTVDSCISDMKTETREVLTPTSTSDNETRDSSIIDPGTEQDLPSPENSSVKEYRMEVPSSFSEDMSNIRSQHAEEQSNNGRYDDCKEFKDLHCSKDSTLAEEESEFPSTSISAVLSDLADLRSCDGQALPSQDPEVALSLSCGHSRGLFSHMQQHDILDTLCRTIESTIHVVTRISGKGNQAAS

COc1ccc(-c2csc(NC(=O)CCl)n2)cc1
inactive: USP34 -0.405 | USP36 -0.137 | USP38 -0.188 | USP39 0.0959 | USP4 -0.299
